Results taken from PubChem BioAssay (Tox21).
Inconclusive results are not listed. Activity calls are given as the source filed them. Unless noted, calls come from the whole dose curve; as a rule, active = well fitted curve in the direction sought with a large enough effect in the repeat runs; inconclusive = weak or mixed curves; inactive = no such curve, though single readings can be large; an effect the other way counts as inactive or inconclusive.

Key:
[1] = qHTS assay for small molecule agonists of the p53 signaling pathway (AID 651631; calls by dose curve; note: nearly all actives have a fitted effect of over 15% in size)
Summary of the method: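 Testing took place in human colorectal HCT-116 cells with stable p53RE-driven beta-lactamase. After 16 h of compound exposure at 37 °C, a FRET substrate was added and fluorescence recorded 2 h later.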

[2] = qHTS assay for small molecules that induce genotoxicity in human embryonic kidney cells expressing luciferase-tagged ATAD5 (AID 651632); note: nearly all actives have a fitted effect of over 15% in size
Summary of the method: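 HEK293T cells carrying a luciferase reporter tagged to ATAD5 were exposed to compound or DMSO vehicle for 16 hr at 37C, 5% CO2. Amplite was added, and after 30 min at room temperature luciferase activity was read as a marker of ATAD5 induction.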

[3] = qHTS assay for small molecule agonists of the p53 signaling pathway - cell viability (AID 651633; calls by dose curve; note: series mostly up to about 83 µM; nearly all actives have a fitted effect of over 30% in size)
Summary of the method: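 p53RE-bla cells, seeded at 4,000 per well and rested 5 h at 37 C/5% CO2, received compounds in DMSO for 16 h at 37 C. CellTiter-Glo was then added, and luminescence was read after 30 min at room temperature to gauge cytotoxicity.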

[4] = qHTS assay for small molecules that induce genotoxicity in human embryonic kidney cells expressing luciferase-tagged ATAD5 - cell viability (AID 651634; calls by dose curve; note: nearly all actives have a fitted effect of over 25% in size)
Summary of the method: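 HEK293T cells expressing luciferase-tagged ATAD5 were exposed to compound or DMSO for 15.5 hr at 37C, 5% CO2. Viability was then read as live-cell protease activity by CellTiter-Fluor fluorescence after 30 min at 37C.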

[5] = qHTS assay for small molecule disruptors of the mitochondrial membrane potential - cell viability (AID 720634; calls by dose curve;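 note: human HepG2 liver cancer cells; series mostly up to about 83 µM; nearly all actives have a fitted effect of over 20% in size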)
Summary of the method: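 HepG2 cells seeded overnight at 37 C, then exposed to compound or DMSO for 1 hr at 37 C, 5% CO2. m-MPI dye added, then CellTiter-Glo for 30 min at room temperature; viability read as ATP luminescence.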

[6] = qHTS assay for small molecule disruptors of the mitochondrial membrane potential (AID 720635)
Summary of the method: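 HepG2 cells (2,000/well) attached overnight at 37C, then took compound for 1 hr at 37C, 5% CO2. Mito-MPS dye was added for 30 min; fluorescence was read at 490/535 nm (monomers) and 540/590 nm (aggregates).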

[7] = qHTS assay to test for compound auto fluorescence at 590 nm (red) in HepG2 cells (AID 720674)
Summary of the method: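 Intrinsic compound fluorescence in the red window (Ex/Em 540/590 nm) is measured in attached HepG2 cells exposed for 1 hr, DMSO vehicle as baseline, benchmarked to Rose Bengal sodium.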

[8] = qHTS assay to test for compound auto fluorescence at 535 nm (green) in HepG2 cells (AID 720675)
[9] = qHTS assay to test for compound auto fluorescence at 460 nm (blue) in HEK293 cells (AID 720678)
Summary of the method: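 HEK293 cells (2,000 per well, medium with 10% dialyzed FBS) attached for 4-5 hr at 37C, then received compound and stood overnight at 37C, 5% CO2. Blue fluorescence was read at Ex/Em 405/460 nm and expressed relative to triamterene.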

[10] = qHTS assay to test for compound auto fluorescence at 590 nm (red) in HEK293 cells (AID 720679)
Summary of the method: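 HEK293 cells (2,000/well, medium with 10% dialyzed FBS) attached for 4-5 hr at 37C, received 23 nL compound and were incubated overnight at 37C, 5% CO2. Red fluorescence was then read at 540/590nm Ex/Em, referenced to Rose Bengal sodium.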

[11] = qHTS assay to test for compound auto fluorescence at 535 nm (green) in HEK293 cells (AID 720680)
[12] = qHTS assay to test for compound auto fluorescence at 460 nm (blue) in HEK293 cell free culture (AID 720681)
Summary of the method: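 Test compounds were pinned into cell-free culture medium (DMEM with 10% FBS) and fluorescence was read directly at Ex/Em 405/460 nm. Signals were expressed as fluorescence equivalents of triamterene, with DMSO vehicle as control.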

[13] = qHTS assay to test for compound auto fluorescence at 535 nm (green) in HEK293 cell free culture (AID 720682)
Summary of the method: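 DMEM + 10% FBS, cell-free; cpd or DMSO pinned in; Ex485/Em535 read; output as fluorescein-equivalent signal.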

[14] = qHTS assay to test for compound auto fluorescence at 590 nm (red) in HepG2 cell free culture (AID 720684)
Summary of the method: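 Red fluorescence (540 nm excitation, 590 nm emission) was measured after compound transfer into cell-free MEM supplemented with 10% FBS. Values are equivalencies against Rose Bengal sodium.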

[15] = qHTS assay to test for compound auto fluorescence at 460 nm (blue) in HepG2 cell free culture (AID 720685)
Summary of the method: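 Compound (23 nL) or DMSO pinned into cell-free MEM with 10% FBS; blue fluorescence read at 405/460 nm excitation/emission, expressed as auto-fluorescence equivalency to triamterene.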

[16] = qHTS assay to test for compound auto fluorescence at 535 nm (green) in HepG2 cell free culture (AID 720686)
[17] = qHTS assay to test for compound auto fluorescence at 460 nm (blue) in HepG2 cells (AID 720687)
Summary of the method: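 Cells (2,000/well in MEM with 10% FBS) attached overnight at 37 C, then were exposed to compound or DMSO for 1 hr at 37 C, 5% CO2. Fluorescence read at Ex/Em 405/460 nm, expressed as triamterene-equivalent signal.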

[18] = target: Glucocorticoid receptor (Homo sapiens) (UniProt P04150); test: qHTS assay to identify small molecule agonists of the glucocorticoid receptor (GR) signaling pathway (AID 720691; active = well fitted activation curve with a large enough effect in the signal ratio in the repeat runs, not every such curve was filed as active; the % refers to the signal ratio)
Chain of Glucocorticoid receptor (Homo sapiens) (P04150 whole entry, looked up): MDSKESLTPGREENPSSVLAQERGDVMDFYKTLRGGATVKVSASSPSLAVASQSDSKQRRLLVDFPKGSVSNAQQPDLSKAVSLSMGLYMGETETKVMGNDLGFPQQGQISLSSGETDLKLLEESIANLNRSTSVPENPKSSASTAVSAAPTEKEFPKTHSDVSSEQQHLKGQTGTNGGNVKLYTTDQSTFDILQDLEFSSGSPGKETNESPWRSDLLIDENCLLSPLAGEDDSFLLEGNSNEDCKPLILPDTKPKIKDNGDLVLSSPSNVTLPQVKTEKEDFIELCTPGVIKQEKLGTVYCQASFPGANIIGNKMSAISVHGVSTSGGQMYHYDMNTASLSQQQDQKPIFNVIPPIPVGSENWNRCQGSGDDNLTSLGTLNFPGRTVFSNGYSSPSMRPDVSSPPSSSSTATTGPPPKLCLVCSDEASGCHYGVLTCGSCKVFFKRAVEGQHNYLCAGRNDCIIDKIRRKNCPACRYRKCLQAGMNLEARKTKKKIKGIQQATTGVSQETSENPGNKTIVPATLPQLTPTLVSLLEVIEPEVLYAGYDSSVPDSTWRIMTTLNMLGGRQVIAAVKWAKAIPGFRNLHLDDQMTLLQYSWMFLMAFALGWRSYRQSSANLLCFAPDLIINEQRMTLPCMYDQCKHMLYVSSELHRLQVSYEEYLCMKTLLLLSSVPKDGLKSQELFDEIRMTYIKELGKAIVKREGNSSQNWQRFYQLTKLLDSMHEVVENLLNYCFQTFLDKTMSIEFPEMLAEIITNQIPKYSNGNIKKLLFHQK
Summary of the method: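 GR-bla HeLa cells (beta-lactamase reporter under glucocorticoid response element) were plated 4 h at 37 C/5% CO2, given compounds in DMSO, and incubated 18 h at 37 C. LiveBLAzer B/G FRET substrate was added for 2 h at room temperature, then fluorescence intensity read.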

[19] = qHTS assay to test for compound auto fluorescence at 590 nm (red) in HEK293 cell free culture (AID 720683)
Summary of the method: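 Tox21 10K library compounds were pinned into cell-free DMEM with 10% FBS and fluorescence was read at excitation 540 nm. Activity is expressed as Rose Bengal sodium equivalency.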

[20] = target: Glucocorticoid receptor (Homo sapiens) (UniProt P04150); test: qHTS assay to identify small molecule antagonists of the glucocorticoid receptor (GR) signaling pathway (AID 720692; active = well fitted inhibition curve with a large enough effect in the signal ratio in the repeat runs, not every such curve was filed as active; the % refers to the signal ratio)
Summary of the method: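 GR-bla HeLa cells (beta-lactamase reporter under glucocorticoid response element) were pre-plated 4 h at 37 C, treated with compounds plus 5 nM dexamethasone (final) for 18 h, then read by LiveBLAzer B/G FRET fluorescence after 2 h.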

Measured: Potency

Cc1ccc(NC(N)=O)cc1
not listed: [19] | [20]
inactive: all other assays above

COc1ccc(Cl)cc1C
not listed: [17]
inactive: all other assays above

CCCCCCCCC1CO1 (configuration not stated)
not listed: [16] | [19]
inactive: all other assays above

C=CCn1cc[n+](C)c1
not listed: [11] | [18]
inactive: all other assays above

CCCCc1ccc(Cl)cc1
not listed: [16] | [18] | [19] | [20]
inactive: all other assays above

CCCCC(CC)CCC(CC(C)C)OS(=O)(=O)O (configuration not stated)
not listed: [6] | [16] | [17] | [18] | [20]
inactive: all other assays above

CCC(C)(C)C
not listed: [6] | [18] | [20]
inactive: all other assays above

CC1(C)C(=O)C(C)(C)C1=O
not listed: [9] | [18] | [20]
inactive: all other assays above

C=CC(C)(CCC=C(C)C)OC(=O)C(C)C (configuration not stated)
not listed: [19]
inactive: all other assays above

CCCCCCCOC(C)=O
not listed: [18] | [20]
inactive: all other assays above

C=CCN1CCc2nc(N)sc2CC1
not listed: [9]
inactive: all other assays above

C/C=C(\C)C(=O)OC/C=C(\C)CCC=C(C)C
inactive: all assays above

CCCCCCCCCCCCCC(=O)OCC
not listed: [9] | [17] | [20]
inactive: all other assays above

O=C(OOC(=O)c1ccccc1)c1ccccc1
not listed: [18]
inactive: all other assays above

Cc1ccc(N)nc1
not listed: [16] | [18] | [20]
inactive: all other assays above
